Reference: PubChem BioAssay (NCATS)
Records with an inconclusive call do not appear. Calls of active or inactive are those of the source. Calls come from the whole dose curve; as a rule, active = well fitted curve in the direction sought with a large enough effect in the repeat runs; inconclusive = weak or mixed curves; inactive = no such curve, though single readings can be large; an effect the other way counts as inactive or inconclusive.

What follows are compounds tested against Cytochrome P450 2D6 (Homo sapiens) (UniProt P10635) (assay: Cytochrome P450 family 2 subfamily D member 6 (CYP2D6) small molecule antagonists: luciferase biochemical (cell-free) qHTS assay (AID 1645840)). Details: P450-Glo CYP2D6 enzyme, luciferin luminescence, 1 h; series mostly up to 57.4 µM.
Procedure, shortened: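 P450-Glo luminescent screen: recombinant CYP2D6 enzyme–proluciferin substrate mix preincubated with compound 10 min at room temperature, then NADPH regeneration added for 1 h at room temperature. Detection reagent added for 20 min; luciferin light read as relative luminescence units.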
Note: nearly all actives have a fitted effect of over 55% in size.
Potency is the fitted concentration of half-maximal effect.

Chain of Cytochrome P450 2D6 (Homo sapiens) (P10635 whole entry, looked up): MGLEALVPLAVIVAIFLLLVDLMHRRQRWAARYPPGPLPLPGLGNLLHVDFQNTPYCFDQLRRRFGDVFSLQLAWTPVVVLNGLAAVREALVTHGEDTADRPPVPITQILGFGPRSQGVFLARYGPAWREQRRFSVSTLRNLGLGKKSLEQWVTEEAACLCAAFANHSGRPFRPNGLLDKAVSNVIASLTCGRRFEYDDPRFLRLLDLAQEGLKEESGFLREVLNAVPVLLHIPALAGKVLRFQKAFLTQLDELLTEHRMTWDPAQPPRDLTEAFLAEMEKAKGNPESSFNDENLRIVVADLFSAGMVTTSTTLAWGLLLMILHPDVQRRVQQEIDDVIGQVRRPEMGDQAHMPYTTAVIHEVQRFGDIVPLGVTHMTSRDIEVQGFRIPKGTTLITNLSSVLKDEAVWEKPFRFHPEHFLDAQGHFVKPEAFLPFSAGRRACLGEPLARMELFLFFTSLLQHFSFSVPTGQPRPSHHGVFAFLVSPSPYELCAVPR

Structure (SMILES)	Potency
O=C1C(I)=CC(=C(c2cc(I)c(O)c(I)c2)c2ccccc2C(=O)O)C=C1I	9.77 µM (active)
CCCCCCCCc1ccc(O)cc1	31 µM (active)
CCCCCCCCCC(CC)c1ccc(S(=O)(=O)O)cc1 (centres undefined)	26.7 µM (active)
CS(=O)(=O)c1ccc(C(=O)C2C(=O)CCCC2=O)c([N+](=O)[O-])c1	inactive
O=[N+]([O-])c1c2ccccc2cc2ccccc12	inactive
Nc1ccc(Sc2ccc(N)cc2)cc1	24.5 µM (active)
O=S(=O)(O)C(F)(F)C(F)(F)C(F)(F)C(F)(F)C(F)(F)C(F)(F)C(F)(F)C(F)(F)F	inactive

Each compound was assayed against Cytochrome P450 2C9 (Homo sapiens) (UniProt P11712) (assay: Cytochrome P450 family 2 subfamily C member 9 (CYP2C9) small molecule antagonists: luciferase biochemical (cell-free) qHTS assay (AID 1645842)). Details: P450-Glo CYP2C9 enzyme assay, luciferin luminescence; series mostly up to 57.4 µM.
Procedure, shortened: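 Luminescence, after 20 min with luciferin detection reagent, reflected CYP2C9 turnover during a 1 h NADPH-driven reaction at 37C. Enzyme-substrate mix contained 0.4% bovine serum albumin and was preincubated with compound 10 min at room temperature.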

Chain of Cytochrome P450 2C9 (Homo sapiens) (P11712 whole entry, looked up): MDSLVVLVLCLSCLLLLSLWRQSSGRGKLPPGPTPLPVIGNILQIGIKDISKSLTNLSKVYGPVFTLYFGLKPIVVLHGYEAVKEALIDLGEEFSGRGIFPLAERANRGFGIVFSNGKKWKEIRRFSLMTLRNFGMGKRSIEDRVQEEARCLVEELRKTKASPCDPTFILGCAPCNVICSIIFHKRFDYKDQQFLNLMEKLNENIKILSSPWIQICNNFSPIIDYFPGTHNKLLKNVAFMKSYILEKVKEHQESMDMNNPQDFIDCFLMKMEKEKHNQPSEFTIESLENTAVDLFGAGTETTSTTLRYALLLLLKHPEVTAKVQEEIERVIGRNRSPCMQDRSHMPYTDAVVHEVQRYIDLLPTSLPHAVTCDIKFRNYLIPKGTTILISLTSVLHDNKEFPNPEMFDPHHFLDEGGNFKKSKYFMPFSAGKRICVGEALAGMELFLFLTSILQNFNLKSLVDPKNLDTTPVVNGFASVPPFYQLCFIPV

Structure (SMILES)	Potency
O=C1C(I)=CC(=C(c2cc(I)c(O)c(I)c2)c2ccccc2C(=O)O)C=C1I	3.09 µM (active)
CCCCCCCCc1ccc(O)cc1	30.1 µM (active)
CCCCCCCCCC(CC)c1ccc(S(=O)(=O)O)cc1 (centres undefined)	7.74 µM (active)
CS(=O)(=O)c1ccc(C(=O)C2C(=O)CCCC2=O)c([N+](=O)[O-])c1	26.4 µM (active)
O=[N+]([O-])c1c2ccccc2cc2ccccc12	10.8 µM (active)
CCCN(CCC)c1c([N+](=O)[O-])cc(S(N)(=O)=O)cc1[N+](=O)[O-]	3.77 µM (active)
CC1=C(O)C(=O)C=C2C1=CC=C1[C@@]2(C)CC[C@@]2(C)[C@@H]3C[C@](C)(C(=O)O)CC[C@]3(C)CC[C@]12C	12 µM (active)
CC1(N2CCC(n3c([C@@H]4CCCNC4)nc4ccccc43)CC2)CCCCCCC1	inactive
Nc1ccc(Sc2ccc(N)cc2)cc1	0.92 µM (active)
COc1nn(CSP(=S)(OC)OC)c(=O)s1	5.17 µM (active)
Nc1ccc(N=Nc2ccccc2)cc1	9.2 µM (active)
O=S(=O)(O)C(F)(F)C(F)(F)C(F)(F)C(F)(F)C(F)(F)C(F)(F)C(F)(F)C(F)(F)F	0.564 µM (active)
